Test [1] is described as follows: qHTS assay for small molecule agonists of the p53 signaling pathway (AID 651631; calls by dose curve; note: nearly all actives have a fitted effect of over 15% in size; note: potency is the fitted concentration of half-maximal effect). An outline of the steps: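 HCT-116 cells carrying a stable p53 response element–beta-lactamase reporter were plated, rested 5 h at 37 °C, then exposed to compound in DMSO for 16 h at 37 °C; reporter activity was read as FRET substrate fluorescence after 2 h at room temperature.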
Background: qHTS replaces the single test concentration by a dilution series.

Test [2] in a line: qHTS assay for small molecules that induce genotoxicity in human embryonic kidney cells expressing luciferase-tagged ATAD5 (AID 651632). Note: nearly all actives have a fitted effect of over 15% in size. Note: potency is the fitted concentration of half-maximal effect. The method in brief:
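A rise in luciferase signal from ATAD5-tagged HEK293T cells marks genetic stress. Cells were exposed to compounds for 16 hr at 37C, 5% CO2, then luciferase was quantified after a 30 min room-temperature incubation with Amplite.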

Test [3] is described as follows: qHTS assay for small molecule agonists of the p53 signaling pathway - cell viability (AID 651633; calls by dose curve; note: nearly all actives have a fitted effect of over 30% in size; note: potency is the fitted concentration of half-maximal effect). An outline of the steps: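 p53RE-bla cells were treated with compound for 16 hours at 37 C. Cytotoxicity was then measured as CellTiter-Glo luminescence after 30 min at room temperature.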
Test [4] can be described thus: qHTS assay for small molecules that induce genotoxicity in human embryonic kidney cells expressing luciferase-tagged ATAD5 - cell viability (AID 651634; calls by dose curve; note: nearly all actives have a fitted effect of over 25% in size; note: potency is the fitted concentration of half-maximal effect). The method in brief: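 Cytotoxicity counter-readout: after 15.5 hr compound treatment at 37C, live-cell protease activity in ATAD5-luciferase HEK293T cells measured by CellTiter-Fluor fluorescence, 30 min development at 37C.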

The nature of test [5]: qHTS assay for small molecule disruptors of the mitochondrial membrane potential - cell viability (AID 720634; calls by dose curve; note: nearly all actives have a fitted effect of over 20% in size; note: potency is the fitted concentration of half-maximal effect). The method in brief:
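Cytotoxicity was quantified from ATP content by CellTiter-Glo luminescence in the same wells as the MMP dye read-out. HepG2 (2,000 cells/well) were plated overnight and exposed to compounds for 1 hr at 37 C.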

The nature of test [6]: qHTS assay to test for compound auto fluorescence at 460 nm (blue) in HEK293 cells (AID 720678). The method in brief: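 HEK293 cells (2,000/well, medium with 10% dialyzed FBS) attached 4-5 hr, then exposed to compound overnight at 37C, 5% CO2. Blue fluorescence read at 405/460 nm, with triamterene as reference fluorophore.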
A short description of test [7]: qHTS assay to test for compound auto fluorescence at 590 nm (red) in HEK293 cells (AID 720679). The method in brief:
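HEK293 cells (2,000/well, 10% dialyzed FBS) attached 4-5 hr, then dosed with compound or DMSO and incubated overnight at 37C, 5% CO2. Red fluorescence read at 540/590 nm, Rose Bengal sodium as reference fluorophore.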

Test [8] is described as follows: qHTS assay to test for compound auto fluorescence at 590 nm (red) in HepG2 cells (AID 720674). An outline of the steps:
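HepG2 cells, 2,000 per well in MEM with 10% FBS, attached overnight at 37 C, then got 23 nL compound or DMSO. After 1 hr at 37 C, 5% CO2, red fluorescence was read at 540/590 nm against Rose Bengal sodium as reference.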

The nature of test [9]: qHTS assay to test for compound auto fluorescence at 535 nm (green) in HepG2 cells (AID 720675).
Test [10] can be described thus: qHTS assay for small molecule disruptors of the mitochondrial membrane potential (AID 720635). Note: potency is the fitted concentration of half-maximal effect. The method in brief: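 HepG2 cells exposed to compound 1 hr at 37C, then Mito-MPS dye 30 min. Ratio read of aggregate (540/590 nm) versus monomer (490/535 nm) fluorescence.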

Where “and” joins values, the source holds several entries; their conditions need not be identical. Identical values can stand only once. Values without a mark were called inactive. Records with an inconclusive call do not appear. Calls of active or inactive are those of the source. Unless noted, calls come from the whole dose curve; as a rule, active = well fitted curve in the direction sought with a large enough effect in the repeat runs; inconclusive = weak or mixed curves; inactive = no such curve, though single readings can be large; an effect the other way counts as inactive or inconclusive.
% is set by controls: 0 for no effect and ±100 for the full control effect.

As to `O=c1[nH]c2ccc(Cl)cc2o1`, the Potency result in [1], in [2], in [3], in test [4], in test [5] and in test [6] was “inactive” throughout. The result in test [7] was inactive.

Consider `CC(C)C[C@H](NC(=O)[C@H](CCc1ccccc1)NC(=O)CN1CCOCC1)C(=O)N[C@@H](Cc1ccccc1)C(=O)N[C@@H](CC(C)C)C(=O)[C@@]1(C)CO1`, for which the Potency in test [1] is 0.0668 µM (active); in test [2] it was 0.106 µM (active); in test [3], 0.335 µM (active); in test [4], 0.211 µM (active). Besides, the Potency entry in test [5] and in test [6] was “inactive” throughout. Further, the compound was called inactive in test [8], in [9] and in test [7].

`CCC=CC#N`: the Potency result in test [1], in [2], in [3], in [4], in [5] and in test [6] was “inactive” throughout. Besides, the result in test [8], in test [9] and in test [7] was inactive.

With `O=C1NC(=O)c2cc([N+](=O)[O-])ccc21`, the Potency entry in test [1], in test [2], in test [3], in test [4], in test [5] and in [6] was “inactive” each time. Besides, the compound was classed as inactive in [8], in test [9] and in [7].

As for `CN1CCCN=C1COC(=O)C(O)(c1ccccc1)C1CCCCC1` (centres undefined), the Potency entry in test [1], in [2], in test [3], in [5] and in test [6] was “inactive” throughout. In addition, the outcome in test [8], in [9] and in test [7] was inactive.

As to `Clc1cc(Cl)nc(Cl)n1`, the Potency result in test [1], in test [3], in test [5], in test [10] and in [6] was “inactive” throughout. The outcome in test [8], in test [9] and in test [7] was inactive.

Regarding `CO[C@]1(NC(=O)CSC(F)F)C(=O)N2C(C(=O)O)=C(CSc3nnnn3CCO)CO[C@H]21`, the Potency result in test [1], in [2], in test [3], in test [5], in test [10] and in test [6] was “inactive” each time. The compound was called inactive in test [8], in [9] and in test [7].

As for `CCC1NC(=O)c2cc(S(N)(=O)=O)c(Cl)cc2N1` (centres undefined), the Potency entry in test [1], in test [3], in test [4] and in [5] was “inactive” in each case. The fluorescence, relative to Rose Bengal in [8] was 0.403% [at 18.6 µM]. Besides, the fluorescence, % of fluorescein control in test [9] is 0.161% [at 18.6 µM]. In addition, the fluorescence, % of triamterene in test [6] is -0.286% [at 18.6 µM]. In [7], the fluorescence, % of fluorescent control is -0.132% [at 18.6 µM].

For `OC(CCN1CCCC1)(c1ccccc1)C1CCCCC1` (centres undefined), the Potency entry in test [1], in test [2], in test [3] and in test [5] was “inactive” each time. Further, in test [8], the fluorescence, relative to Rose Bengal is 0.15% [at 18.6 µM]. Also, in [9], the fluorescence, % of fluorescein control is 0.0313% [at 18.6 µM]. Moreover, the fluorescence, % of triamterene in test [6] is 0.0017% [at 18.6 µM]. The fluorescence, % of fluorescent control in [7] is -0.0138% [at 18.6 µM].

As for `Cc1ccc(OC(=O)c2ccccc2O)cc1`, the Potency entry in test [1], in [2], in test [3], in test [5] and in test [10] was “inactive” each time. The compound was called inactive in test [8], in [9] and in test [7].

For the compound `CC(=O)OCC[N+](C)(C)C`, the Potency entry in test [1], in test [2], in [3], in test [5], in [10] and in [6] was “inactive” each time. Besides, the outcome in test [9] and in test [7] was inactive.

For the compound `CC(=O)[C@H]1[C@H](C#N)C[C@H]2[C@@H]3CC=C4C[C@@H](O)CC[C@]4(C)[C@H]3CC[C@@]21C`, the Potency entry in test [1], in test [2], in test [3], in test [5], in [10] and in test [6] was “inactive” each time. The result in [8] and in test [7] was inactive.

`O=C(CCc1ccc(O)cc1)c1c(O)cc(O)cc1O`: the Potency is 70.1 µM (active) in test [1] and 3.13 µM (active) in test [10]. Moreover, the Potency result in test [2], in test [3] and in test [6] was “inactive” throughout. Besides, the result in test [7] was inactive.

With `O=C1c2ccccc2C(=O)C1(O)O`, the Potency in test [1] is 27.4 µM (active); in test [10], 24.5 µM (active). For the same compound, the Potency entry in test [2], in [4] and in test [6] was “inactive” throughout. The compound was classed as inactive in test [8], in [9] and in [7].

Turning to `O=[N+]([O-])c1ccc(Nc2ccc(Nc3ccccc3)c(S(=O)(=O)O)c2)c([N+](=O)[O-])c1`, the Potency result in test [1], in [2], in [3], in test [5] and in test [6] was “inactive” throughout. For the same compound, the call in test [9] and in [7] was inactive.

Turning to `O=c1c(O)c(-c2ccc(O)cc2)oc2cc(O)cc(O)c12`, the Potency result in [1], in test [3], in test [4], in test [5] and in [6] was “inactive” in each case. The Potency in test [10] was 3.84 µM (active) and 328 nM (active). Also, the result in test [8], in test [9] and in [7] was inactive.

With `CCCCCCNC(=O)n1cc(F)c(=O)[nH]c1=O`, the Potency in test [1] was 1.5 µM (active); in test [3], 0.668 µM (active). Also, the Potency result in [4], in test [5] and in test [6] was “inactive” in each case. Also, the compound was called inactive in test [7].

Regarding `CC(C)C=O`, the Potency result in test [1], in test [3], in [5] and in [10] was “inactive” each time. Also, the outcome in [8], in test [9] and in [7] was inactive.

`C=C(C)C(=O)OCCCCCCCCCCCCC`: the Potency entry in [1], in [2], in [3], in test [5], in test [10] and in test [6] was “inactive” in each case. Besides, the call in test [8], in [9] and in [7] was inactive.

Take `COc1cc(C(=O)NCCCCCC(=O)O)cc(OC)c1OC`: the Potency result in test [1], in test [2], in test [3], in [5], in [10] and in [6] was “inactive” each time. Besides, the call in test [9] and in [7] was inactive.

Regarding `CC/C=C1/OC(=O)c2ccccc21`, the Potency result in test [1], in [3], in test [5], in [10] and in test [6] was “inactive” each time. The compound was classed as inactive in test [8] and in [7].

Consider `CN1C(=O)N(c2ccccc2Br)Cc2cnc(Nc3ccc4c(c3)OCC(CO)O4)nc21` (centres undefined), for which the Potency in test [1] is 19.3 µM (active); in test [4], 54.5 µM (active); in [5], 48.6 µM (active); in [10] it was 24.3 µM (active). For the same compound, the Potency entry in test [2] and in [6] was “inactive” each time. For the same compound, the outcome in [8], in [9] and in [7] was inactive.

Turning to `O=c1[nH]ncc2ccccc12`, the Potency result in [1], in [2], in test [3], in test [5] and in test [10] was “inactive” each time. Further, the call in test [8], in test [9] and in test [7] was inactive.

Consider `CCC(OCCCOC)OC(C)=O` (centres undefined), for which the Potency entry in test [1], in [2], in test [3], in test [5] and in [6] was “inactive” throughout. The outcome in [8], in test [9] and in test [7] was inactive.

In the case of `CC(C)=CCC1C(=O)N(c2ccccc2)N(c2ccccc2)C1=O`, the Potency in test [1] was 15 µM (active); in test [3] it was 21.1 µM (active). In addition, the Potency result in test [2] and in test [5] was “inactive” throughout. Besides, the outcome in test [7] was inactive.

As for `C/C=C(/C(=C/C)c1ccc(O)cc1)c1ccc(O)cc1`, the Potency in [1] is 3.2 µM (active); in test [10], 9.02 µM (active). In addition, the Potency result in [2], in test [4] and in test [5] was “inactive” throughout. For the same compound, in test [8], the fluorescence, relative to Rose Bengal was 0.479% [at 18.6 µM]. For the same compound, the fluorescence, % of triamterene in test [6] was 0.118% [at 18.6 µM]. For the same compound, the fluorescence, % of fluorescent control in test [7] was 0.023% [at 18.6 µM].

(Values after PubChem BioAssay (Tox21).)
